Bioassay records from PubChem BioAssay.
S2 tox = cell viability loss in ATXN counter-screen | S2 cells (HEK-293 line with an ATXN2-luciferase reporter) viability, CellTiter-Fluor protease fluorescence, 24 h | Potency, µM (titrated, usually from 56.7 µM), hits mostly cytotoxic | 400,000 compounds, 0.49% hits | AID 651635; note: nearly all actives have a fitted effect of over 40% in size
TGFb SMAD3 inh = blocks TGF-b signaling; HepG2 CAGA-GFP TGF-b/SMAD3 reporter, GFP fluorescence, 18 h; TGF-beta stimulated, 500 pg/mL final; 410,000 compounds, 1.2% hits; AID 588855; Potency, µM (series often up to 46.1 µM), for inactives: at the highest dose activity, negative = inhibition, usual class: inhibitors; note: % is set by controls: 0 for no effect and ±100 for the full control effect; nearly all actives have a fitted effect of over 65% in size
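Read-out: total well GFP (ex488/em500-530) summed from mean per-cell fluorescence. Cells: HEPG2 CAGA-GFP, 1% FBS DMEM, 18 h at 37 degrees C with 500 pg/mL final TGF-beta. Unstimulated wells served as the full-inhibition control; stimulated DMSO wells = 0%.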
ALOX12 inh = blocks human arachidonate 12S-lipoxygenase. P18054. purified 12hLO, xylenol orange hydroperoxide absorbance. Potency, µM (highest dose often 108 µM), inactives show at the top dose activity change, negative = inhibition, actives largely listed as inhibitors. 580,000 compounds, 1.1% hits; note: % is set by controls: 0 for no effect and ±100 for the full control effect
Target sequence (P18054 whole entry, looked up): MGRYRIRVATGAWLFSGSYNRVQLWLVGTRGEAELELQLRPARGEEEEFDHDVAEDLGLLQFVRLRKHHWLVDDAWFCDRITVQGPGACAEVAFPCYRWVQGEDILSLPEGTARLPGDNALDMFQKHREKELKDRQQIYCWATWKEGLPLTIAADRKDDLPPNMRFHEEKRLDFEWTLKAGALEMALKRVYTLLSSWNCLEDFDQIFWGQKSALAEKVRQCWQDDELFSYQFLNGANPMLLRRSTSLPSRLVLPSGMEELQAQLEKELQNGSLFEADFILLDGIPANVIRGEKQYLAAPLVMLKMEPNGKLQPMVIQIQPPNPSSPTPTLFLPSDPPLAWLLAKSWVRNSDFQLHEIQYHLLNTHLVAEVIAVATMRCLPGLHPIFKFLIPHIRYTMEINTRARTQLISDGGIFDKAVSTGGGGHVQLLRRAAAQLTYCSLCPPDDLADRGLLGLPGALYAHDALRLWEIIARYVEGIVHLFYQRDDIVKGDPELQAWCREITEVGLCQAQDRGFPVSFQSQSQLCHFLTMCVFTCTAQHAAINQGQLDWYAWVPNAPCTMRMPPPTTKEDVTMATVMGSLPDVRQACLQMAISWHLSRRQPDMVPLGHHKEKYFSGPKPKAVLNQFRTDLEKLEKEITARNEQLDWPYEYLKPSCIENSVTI
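Hydroperoxide product was detected by ferrous iron/xylenol orange as the 573 to 405 nm absorbance ratio. Arachidonic acid at 40 uM (final) was turned over for 30 min at room temperature by 150 nM human 12hLO, pH 7.0 Hepes buffer, after 15 min compound preincubation.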
HepG2 tox = HepG2 cytotoxicity, counter-screen for TGF-b inhibitors. HepG2 CAGA-GFP viability, ATP luminescence, 18 h. Potency, µM (series often up to 46.1 µM), inactives show at the top dose activity change, negative = cytotoxicity, actives largely listed as cytotoxic. 410,000 compounds, 0.76% hits
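HepG2 CAGA-GFP cells (1000/well, DMEM with 1% FBS) received compound, then TGF-beta at 500 pg/mL final, and were incubated 18 hours at 37 degrees C. Viability was read by CellTiter-Glo luminescence. Media-only wells were set as complete cell-killing and DMSO as no toxicity.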
ATXN2 expr inh = ATXN2 expression inhibition. Potency, µM (top dose mostly 57 µM), inactives show at the top dose activity change, negative = inhibition, most hits filed as inhibitors. HEK-293 ATXN2-luciferase reporter, luminescence, 24 h. AID 1745845. 360,000 compounds, 0.72% hits; note: % is set by controls: 0 for no effect and ±100 for the full control effect; nearly all actives have a fitted effect of over 55% in size
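qHTS (up to 57 uM final) was run with 24 h compound exposure of reporter cells at 37 °C. Each well was multiplexed: SteadyGlo luminescence measured ATXN2-luciferase expression after a fluorogenic Gly-Phe-AFC viability readout (25 uM final).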
Starred values were filed as active, the others as inactive; ! = not active in a repeat; [ ] = remark or other dose. Compounds with a hit are over-represented: about 2.7% of the library has one in this group of screens. Calls come from the whole dose curve; as a rule, active = well fitted curve in the direction sought with a large enough effect; inconclusive = small, poorly fitted or top-dose-only effect, or another doubt; inactive = no such curve, though single readings can be large; an effect the other way counts as inactive or inconclusive. Potency is the fitted concentration of half-maximal effect.

Screening C#C[C@H]1CN2CC[C@H]1C[C@@H]2COC(=O)NCCC returned ALOX12 inh 8.91µM*.
`CC(C)(C)NCC(O)c1cc(Cl)c(N)c(Cl)c1` (stereo not drawn) gave S2 tox inconclusive, TGFb SMAD3 inh 4.8%, ALOX12 inh -14.0%, HepG2 tox -11.4% and ATXN2 expr inh -9.5%.
`CN1CCc2cc3c(c4c2C1Cc1ccccc1-4)OCO3` (stereo not drawn) gave S2 tox inactive, TGFb SMAD3 inh inconclusive, ALOX12 inh -11.9%, HepG2 tox -31.9% and ATXN2 expr inh -30.1%.
For CC[C@H]1OC(=O)C[C@@H](O)[C@H](C)[C@@H](O[C@@H]2O[C@H](C)[C@@H](O[C@H]3C[C@@](C)(O)[C@@H](O)[C@H](C)O3)[C@H](N(C)C)[C@H]2O)[C@@H](CC=O)C[C@@H](C)C(=O)/C=C/C(C)=C/[C@@H]1CO[C@@H]1O[C@H](C)[C@@H](O)[C@@H](OC)[C@H]1OC the results were S2 tox inactive, TGFb SMAD3 inh 7.9%, ALOX12 inh 13.2%, HepG2 tox -2.0% and ATXN2 expr inh -0.4%.
For COc1ccc2c3c1O[C@H]1[C@H](O)CC[C@H]4[C@@H](C2)N(C)CC[C@@]341 the results were S2 tox inactive and ATXN2 expr inh 3.4%[116 µM].
Screening COc1ccc2c3c1O[C@H]1[C@@H](O)C=C[C@H]4[C@@H](C2)N(C)CC[C@@]341 returned S2 tox 14.1µM* and ATXN2 expr inh inconclusive.
`Cc1oc(-c2cccc(Cl)c2)nc1CN1CCC(C(=O)NCCCN2CCN(c3ccc(F)cc3)CC2)CC1` gave S2 tox inactive, TGFb SMAD3 inh inconclusive, ALOX12 inh inconclusive, HepG2 tox -10.1% and ATXN2 expr inh -30.8%.
Screening C=C1C(=O)O[C@@H]2C[C@@H](C)[C@H]3C=CC(=O)[C@]3(O)C[C@@H]12 returned TGFb SMAD3 inh 12.6µM*, ALOX12 inh 9.1%, HepG2 tox -40.1% and ATXN2 expr inh inconclusive.
For CCOC(=O)[C@]12Cc3cc4ccccc4cc3[C@H]1N(Cc1ccccc1)C(=O)c1ccccc12 the results were S2 tox 20µM*, ALOX12 inh inconclusive and ATXN2 expr inh inconclusive.
CN(C)C(=S)SSC(=S)N(C)C was read as S2 tox 22.4µM*, TGFb SMAD3 inh -91.9%, ALOX12 inh inconclusive, HepG2 tox 0.1µM* and ATXN2 expr inh inconclusive.
Screening COc1ccc(-c2cc([C@H]3CN4CC[C@H]3C[C@@H]4CNS(=O)(=O)c3ccc(Cl)cc3)n(C)n2)cc1OC returned ALOX12 inh 6.4%.
`CC12CCC3C(CCC4=CC(=O)CCC43C)C1CCC2=O` (stereo not drawn) gave ALOX12 inh -28.2%.
For Cc1cccc(C)c1NC(=O)c1cccn(Cc2ccc3c(c2)OC(F)(F)O3)c1=O the results were S2 tox inactive, TGFb SMAD3 inh -23.2%, ALOX12 inh inconclusive, HepG2 tox 11.2µM* and ATXN2 expr inh -25.2%.
For CCOC(=O)[C@]12Cc3cc(OC)ccc3[C@H]1N(CCC(=O)OC)C(=O)c1cc(OC)ccc12 the results were ALOX12 inh -17.5% and ATXN2 expr inh inconclusive.
For CN1c2ccc([N+](=O)[O-])cc2CC2(C(=O)NC(=O)NC2=O)C1c1ccccc1 (stereo not drawn) the results were S2 tox inactive, TGFb SMAD3 inh -24.2%, ALOX12 inh inconclusive, HepG2 tox 1.8% and ATXN2 expr inh 0.3%.
Screening CCOC(=O)[C@]12Cc3cc4ccccc4cc3[C@H]1N(Cc1ccccc1)C(=O)c1cc(OC)ccc12 returned S2 tox 31.6µM*, ALOX12 inh inconclusive and ATXN2 expr inh 20µM*.
`Nc1ccc2ccc3cccc[n+]3c2c1` gave TGFb SMAD3 inh 72.6%, ALOX12 inh inconclusive, HepG2 tox 8.5% and ATXN2 expr inh -23.5%.
Screening CCOC(=O)[C@]12Cc3cc(Cl)ccc3[C@H]1N(C1CCCCC1)C(=O)c1ccccc12 returned S2 tox 3.55µM* and ATXN2 expr inh 3.16µM*.
`O=C1C=C(N2CC2)c2ccccc2C1=O` gave S2 tox inconclusive, TGFb SMAD3 inh 15.8µM*, ALOX12 inh inconclusive and HepG2 tox -110.0%.
For N[C@@H](Cc1ccc(N(CCCl)CCCl)cc1)C(=O)O the results were S2 tox inconclusive, TGFb SMAD3 inh 33.0%, ALOX12 inh inconclusive, HepG2 tox -0.5% and ATXN2 expr inh 5.44µM*!.
CCOC(=O)[C@]12Cc3cc(OC)ccc3[C@H]1N(Cc1ccccc1)C(=O)c1cc(OC)ccc12 was read as S2 tox inconclusive, ALOX12 inh 5.8% and ATXN2 expr inh 1.9%.
For Cc1[nH]c2ccccc2c1C(=O)C(C)NC(C)c1ccc(F)c(F)c1 (stereo not drawn) the results were ALOX12 inh 15.3%.
Screening CCOC(=O)[C@]12Cc3cc(Cl)ccc3[C@H]1N(Cc1ccccc1)C(=O)c1cc(OC)ccc12 returned S2 tox 12.6µM*, ALOX12 inh inconclusive and ATXN2 expr inh 17.8µM*.
Screening C/C(=N\NC(N)=S)C12CC3CC(CC(C3)C1)C2 returned S2 tox 15.8µM*, TGFb SMAD3 inh 11.2µM*, ALOX12 inh inconclusive, HepG2 tox -6.9% and ATXN2 expr inh inconclusive.
Cc1ccccc1C(Cn1ccnc1-c1cnc[nH]1)N(C)C (stereo not drawn) was read as ALOX12 inh 128.9%.
For CCCCCN1C(=O)c2cc(OC)ccc2[C@@]2(C(=O)OCC)Cc3cc(Cl)ccc3[C@@H]12 the results were S2 tox 8.91µM*, ALOX12 inh inconclusive and ATXN2 expr inh 7.08µM*.
`O=C(COc1ccc(F)cc1)N1CCN(CCc2ccncc2)CC1` gave ALOX12 inh -9.4%.
O=Cc1c(C(=O)O)n(Cc2ccc(Cl)cc2)c2ccccc12 was read as S2 tox inactive, TGFb SMAD3 inh 37.5%, ALOX12 inh 11.2µM*, HepG2 tox 10.0% and ATXN2 expr inh 1.5%.
Screening Nc1cccc(-c2cn(C[C@H]3CC4CCN3C[C@@H]4C(=O)NCc3ccccc3)nn2)c1 (stereo partly drawn) returned ALOX12 inh 43.2%[176 µM].
`COCC(=O)NC[C@H]1C[C@@H]2CCN1C[C@@H]2CN1CCc2ccccc2C1` gave ALOX12 inh -0.5%[176 µM].
`CCNCCc1ccccc1` gave ALOX12 inh -0.1%.
Screening C[n+]1c(-c2ccccc2)c2cc(N)ccc2c2ccc(N)cc21 returned S2 tox 15.8µM*, TGFb SMAD3 inh 4.47µM*, ALOX12 inh inconclusive, HepG2 tox -16.7% and ATXN2 expr inh 7.08µM*.
`CCCn1c(C)c(C(=O)OCc2ccccc2)c2cc(O)ccc21` gave ALOX12 inh 35.5µM*.
For CCOC(=O)[C@]12Cc3cc(OC)ccc3[C@H]1N(C1CCCCC1)C(=O)c1ccccc12 the results were S2 tox 7.08µM*, ALOX12 inh -69.0% and ATXN2 expr inh 4.47µM*.
`C=CC[N+](CC#CCO)(CCCC)CCCC` gave ALOX12 inh 22.1%.
Screening Cc1oc2cc(OCC(=O)N3CCN(CCO)CC3)ccc2c(=O)c1Oc1ccccc1 returned ALOX12 inh -0.6%.
For COc1ccc(C2=NCC(=O)N(CC(=O)Nc3ccc(F)cc3)c3sc4c(c32)CCCC4)cc1 the results were ALOX12 inh -3.7%.
Screening O=C1CS(=O)C2(CCNCC2)N1c1ccccc1 (stereo not drawn) returned ALOX12 inh 61.6%.
